Results filed as inconclusive are left out. The source made the active and inactive calls. Calls come from the whole dose curve.
% is set by controls: 0 for no effect and ±100 for the full control effect; potency is the fitted concentration of half-maximal effect.

This experiment can be described thus: Cytotoxicity counterscreen for inhibitors of SARS-CoV-2 cell entry (AID 1645845). Note: nearly all actives have a fitted effect of over 50% in size. The following applies: cell viability (SARS-CoV-2 entry assay cells); series mostly up to 57.1 µM; activity change, negative = cytotoxicity: at the top concentration. The method, boiled down: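 Expi293F/hACE2 cells seeded overnight; cpd pin-transferred in DMSO, 1 h preincubation, + media, 48 h 37 C 5% CO2; ATPLite 1step luminescence; normalized to cells and no cells.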
Consider `CO[C@H]1C[C@@H]2CC[C@@H](C)[C@@](O)(O2)C(=O)C(=O)N2CCCC[C@H]2C(=O)O[C@H]([C@H](C)C[C@@H]2CC[C@@H](OP(C)(C)=O)[C@H](OC)C2)CC(=O)[C@H](C)/C=C(\C)[C@@H](O)[C@@H](OC)C(=O)[C@H](C)C[C@H](C)/C=C/C=C/C=C/1C`, for which the “activity change, negative = cytotoxicity” value is -27.2% (inactive).
Turning to `COc1ccc2nc3n[nH]c(C)c3c(NCCOCCO)c2c1`, the “activity change, negative = cytotoxicity” value is -10.7% (inactive).
`Cc1ccc(C(=O)Nc2ccc(CN3CCN(C)CC3)c(C(F)(F)F)c2)cc1C#Cc1cnc2[nH]ncc2c1`: the Potency is 31.6 µM (active).
Consider `FC(F)(F)c1ccc(CNc2ccc(Cc3c[nH]c4ncc(Cl)cc34)cn2)cn1`, for which the “activity change, negative = cytotoxicity” value was -5.07% (inactive).
`Nc1n[n+]([O-])c2ccccc2[n+]1[O-]`: the molecule was classed as inactive.

The record behind these values is PubChem BioAssay (NCATS).
